VACV mCherry inh: inhibitors of vaccinia virus infection (mCherry reporter signal) | AID 720579 | 0.63% of 310,000 active | Vaccinia virus mCherry reporter infection, fluorescence | Potency, µM (top dose mostly 36.5 µM), actives largely listed as inhibitors; calls by dose curve; tested in A549 cells; further: nearly all actives have a fitted effect of over 35% in size
LASV entry inh: blocks Lassa virus binding to or entry into cells. Lassa virus pseudotype entry inhibition, cell reporter. Potency, µM (highest dose often 37.9 µM), actives largely listed as inhibitors. 1.2% of 300,000 active. AID 540256; calls by dose curve; tested in HEK293 cells; further: nearly all actives have a fitted effect of over 50% in size
VACV Venus inh: inhibitors of vaccinia virus (Venus reporter) | Potency, µM (highest dose often 36.5 µM), most hits filed as inhibitors | Vaccinia virus Venus reporter expression, fluorescence | 0.46% of 330,000 active | AID 720580; calls by dose curve; tested in A549 cells; further: nearly all actives have a fitted effect of over 30% in size
MARV entry inh: Marburg virus entry inhibition. Potency, µM (highest dose often 37.8 µM), usual class: inhibitors. 1.8% of 300,000 active. Marburg virus pseudotyped entry inhibition, cell reporter; calls by dose curve; tested in HEK293 cells
HCV inhibitor: blocks hepatitis C virus; Huh7.5.1 HCVcc-Cre infection, luciferase reporter, 44 h; Potency, µM (series often up to 41.8 µM), usual class: inhibitors; AID 651820; 3.4% of 340,000 active
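Whole-lifecycle infectious HCVcc-Cre system; cells 1,000/well, compound then virus (~0.5 moi) added 4 h after plating, 44 h culture. Luciferase read 15 sec following 15 min substrate incubation, room temp.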
HCV inh confirm: HCV inhibition, cherry-pick confirmation; shares compounds with HCV inhibitor; HCVcc-Cre infectious virus cell assay, luciferase, inhibition; Potency, µM (titrated, usually from 41.8 µM), actives largely listed as inhibitors; 78% of 640 active; further: nearly all actives have a fitted effect of over 80% in size
HCV cytotox: host cell cytotoxicity counter-screen for HCV inhibitors | shares compounds with HCV inhibitor | HCV host cell line cytotoxicity counterscreen | Potency, µM (doses to about 41.8 µM), hits mostly inhibitors | 22% of 640 active | AID 720576;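 further: 44 h compound exposure; nearly all actives have a fitted effect of over 55% in size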
Hits are given with their value; i = inactive; ? = inconclusive; nt = not tested or not shown; [ ] = another dose, or the depositor's remark. This is a sample that favours compounds with a hit; in the whole collection about 4.6% have one here. Unless noted, the call rests on the fitted dose curve; in most records, active means well fitted curve in the direction sought with a large enough effect; inconclusive means small, poorly fitted or top-dose-only effect, or another doubt; inactive means no such curve, though single readings can be large; an effect the other way counts as inactive or inconclusive.

SMILES | VACV mCherry inh | LASV entry inh | VACV Venus inh | MARV entry inh | HCV inhibitor | HCV inh confirm | HCV cytotox
CCCC(=O)Nc1cccc(NC(=O)c2cccc([N+](=O)[O-])c2C)c1 | i | i | i | ? | 7.9µM | 13µM | i
CC(=O)Nc1ccc2[nH]c3ccccc3c2c1 | i | i | i | i | i | nt | nt
COC(=O)c1ccc(NC(=O)c2nc(SCc3ccccc3F)ncc2Cl)cc1 | i | nt | i | nt | nt | nt | nt
CCOc1ccc(CCNc2nc3c(c(=O)n(C)c(=O)n3C)n2CC)cc1OCC | nt | ? | nt | ? | 5.6µM | 6.3µM | 14µM
CC1(C)Oc2ccc3ccc(=O)oc3c2-c2cn[nH]c21 | nt | ? | ? | i | 7.1µM | ? | ?
COc1ccc(-c2nc3n(n2)C(c2ccncc2)C(C(N)=O)=C(C)N3)cc1 (configuration not stated) | i | i | i | i | i | nt | nt
CCOC(=O)C1=C(c2ccccc2)NC(SCC(=O)Nc2ccc(C)cc2)=C(C#N)C1c1ccco1 (configuration not stated) | i | i | ? | ? | ? | nt | nt
CCCCNc1nc2ccccc2c2nc(-c3ccccc3)nn12 | i | nt | i | ? | nt | nt | nt
CCOc1ccc(C[C@H]2CC(=O)NC2=O)cc1 | nt | nt | nt | i | nt | nt | nt
COc1ccccc1NC(=O)c1ccc(NC(=O)COC(=O)c2ccc(O)cc2)cc1 | nt | nt | nt | nt | ? | ? | ?
O=C(NCC1=C(Cl)CCCC1)C1CNCCC1C(F)(F)F (configuration not stated) | nt | nt | nt | i | nt | nt | nt
COC(=O)c1cc2ccsc2n1CC(=O)Nc1cc(Cl)ccc1OC | ? | i | ? | i | 3.2µM | 7.9µM | 14µM
Cc1cc(C(=O)NCc2nc(-c3cccc(NC(=O)c4ccccc4)c3)oc2C)nc(C)n1 | i | nt | i | nt | nt | nt | nt
CCN(CC)S(=O)(=O)c1ccc(C(=O)Nc2cccc(C)c2)cc1 | i | ? | i | i | ? | nt | nt
Cc1nn(C)c(C)c1NC(=O)CCSc1nc(-c2ccco2)cc(C(F)(F)F)n1 | nt | i | i | i | 4µM | ? | i
CCOC(=O)c1cc2c(=O)n3ccccc3nc2n(CCCOC)c1=NC(=O)C(C)(C)C | i | i | i | i | ? | ? | i
O=C(CNc1cccc(S(=O)(=O)N2CCCC2)c1)Nc1cccc(Br)c1 | i | ? | ? | ? | ? | nt | nt
Cc1ccc(C(=O)N2N=C(c3ccccc3O)CC2c2ccccc2)cc1 (configuration not stated) | i | i | i | i | i | nt | nt
Cc1cc(C)c(C(=O)OCCNC(=O)c2cccnc2)cc1C | nt | i | nt | i | 8.9µM | ? | i
Cc1cc(C)c(CN2CCN(C(=O)Cn3cnc4c(OCc5ccccc5)ncnc43)CC2)c(C)c1 | ? | nt | ? | nt | 0.56µM | 2.5µM | 5.6µM
CN(C)c1ccc(/C=C2\Oc3ccc(C#Cc4cccc(N)c4)cc3C2=O)cc1 | ? | nt | i | nt | ? | 8.9µM | i
O=C1Nc2ccc(I)cc2/C1=C/c1cc(Br)c(O)c(Br)c1 | i | i | i | ? | nt | nt | nt
COc1ccccc1/C=C/c1nc2ccccc2s1 | i | nt | i | nt | nt | nt | nt
COc1cc(NC(=O)c2cccc3c2C(=O)N(C2CCCCC2)C3)cc(OC)c1 | i | ? | i | i | nt | nt | nt
CC(=NNC(=S)N1CCN(C2CCCCCC2)CC1)c1ccccn1 | ? | 0.28µM | ? | ? | 0.89µM | 0.11µM | ?
SMILES | VACV mCherry inh | LASV entry inh | VACV Venus inh | MARV entry inh | HCV inhibitor | HCV inh confirm | HCV cytotox
CCOc1ccccc1NC(=O)NC1CCCc2ccccc21 (configuration not stated) | nt | nt | nt | nt | ? | 7.9µM | i
O=C(Nc1ccc(-c2noc(COc3ccccc3Cl)n2)cc1)c1ccco1 | nt | ? | i | ? | ? | 7µM | i
O=C(NCCN1CCC(Cc2ccccc2)CC1)C1CCN(S(=O)(=O)N2CCC3(CC2)OCCO3)CC1 | nt | i | nt | ? | 6.3µM | ? | i
COc1ccc(C(=O)Nc2ccc3nc4n(c(=O)c3c2)CCCCC4)cc1OC | i | i | i | i | nt | nt | nt
CC(C)n1c(NCCc2ccccc2)nc2c1c(=O)n(C)c(=O)n2C | i | ? | i | ? | ? | 7.9µM | ?
O=C(Nc1ccc(N2CCN(C(=O)c3ccccc3)CC2)cc1)c1ccc2c(c1)OCCO2 | i | ? | i | ? | ? | nt | nt
CC1Cc2cc(S(=O)(=O)N(C)c3ccc(Br)cc3)ccc2N1C(=O)C1CC1 (configuration not stated) | i | ? | i | nt | nt | nt | nt
COc1ccc(CC(=O)N2CCN(c3ccccc3OC)CC2)cc1OC | i | i | i | i | i | nt | nt
CNc1ccc2nc3ccccc3[n+](C)c2c1 | i | nt | i | nt | 3.2µM | 13µM | 14µM
CCOc1ccc2nc(N3CCN(C(=O)c4ccc5c(c4)CCCC5)CC3)sc2c1 | i | i | i | nt | nt | nt | nt
CCOC(=O)N1CCN(CC(O)COCc2cc(OC)c(OC)c(OC)c2)CC1 (configuration not stated) | i | i | i | ? | i | nt | nt
Cc1ccc(-n2c(=O)c3cccnc3n2CC(=O)Nc2cccc(C)c2C)cc1 | i | i | i | nt | nt | nt | nt
O=C(CC1(O)C(=O)N(CCc2ccccc2)c2ccc(Br)cc21)c1ccccc1O (configuration not stated) | i | ? | i | i | nt | nt | nt
Cc1cc(C)cc(-n2c(C)c3c(C)nnc(C)c3c2C)c1 | i | ? | i | ? | 2.2µM | 11µM | i
Cc1ccc2c(c1)CN(CCNC(=O)c1ccc3nc(C)[nH]c3c1)CC(C)O2 (configuration not stated) | i | nt | i | nt | nt | nt | nt
COc1ccc(S(=O)(=O)n2ccc(-c3ccc(OCCN(C)c4ccccn4)cc3)n2)cc1 | nt | ? | nt | i | 6.3µM | 7µM | ?
CCNC(=O)c1sc2ncnc(NCCCN3CCOCC3)c2c1C | i | nt | i | nt | nt | nt | nt
O=C(/C=C/c1ccco1)Nc1ccc(-c2nc3ccccc3[nH]2)cc1 | ? | i | ? | ? | 2.8µM | 6.3µM | ?
Cc1ccc(NC(=O)c2ccncc2)cc1S(=O)(=O)N(C)C | i | i | i | i | i | nt | nt
CN=c1sc2ccccc2n1C[C@@H](O)COCc1ccco1 | nt | nt | nt | i | nt | nt | nt
OC(c1ccc2c(c1)CN(Cc1cccc3nccnc13)CCO2)C1CCCCC1 (configuration not stated) | i | nt | i | nt | nt | nt | nt
CCC(C)NC(=O)CSc1nc(-c2cccs2)cc(C(F)(F)F)n1 (configuration not stated) | i | i | i | i | 4.5µM | 20µM | i
CCCCCCN1C[C@H](n2cc(-c3ccc(F)cc3)nn2)[C@@H](O)C[C@@H]1c1ccccc1 | i | nt | i | nt | nt | nt | nt
Clc1ccc2c(c1)C(OC1CN3CCC1CC3)c1ccccc1CS2 (configuration not stated) | ? | ? | ? | ? | 10µM | 16µM | ?
CN(C)CC/C=C1/c2ccc(F)cc2Sc2ccc(Cl)cc21 | i[7.34 µM] | ? | i[7.34 µM] | 13µM | 8.9µM | 14µM | i
Cc1ccc2c(c1)c1c(n2CC(O)CNC2CCCCC2)CCCC1 (configuration not stated) | ? | nt | ? | nt | 4.5µM | 13µM | i
COc1ccc(Nc2nc(N)nc(CCl)n2)cc1 | nt | nt | nt | nt | 4µM | 6.3µM | 2.5µM
CN(C)CCCN(C(=O)c1ccc(S(=O)(=O)N(C)C)cc1)c1nc2cc3c(cc2s1)OCO3 | i | i | i | ? | i | nt | nt
COc1ccc2c(c1)CCc1c-2nc2ccccc2c1N1CCOCC1 | i | i | i | ? | 4.5µM | i | i

Screens as filed in PubChem.
